Many of the other results were omitted from the sample, so hits are more common in it than they were.
Methyltransferases – Primary Screen for Target Class Profiling of Small Molecule Inhibitors of Methyltransferases; purified enzyme, MTase-Glo SAH luminescence; active compounds read low; calls only at 40 µM; 25,000 compounds, 3.9% hits; call rule not given here
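Each enzyme was assayed with SAM and its substrate. SAH formation detected by MTase-Glo luminescence; single-point 40 uM screen[…].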
Starred values were filed as active, the others as inactive; i = inactive; + = active, no number. % is scaled to controls: 0 for no effect and ±100 for the full control effect.

SMILES	Methyltransferases
CCCn1c(=O)c2ccc(C(=O)NC(C)C)cc2n2c(SCC(=O)Nc3cccc(OC)c3)nnc12	i
Oc1ccc2ccccc2c1SSc1c(O)ccc2ccccc12	+
COc1ccc(N2CCN(c3nc(C(=O)NCc4cccc(C)c4)cs3)CC2)cc1	i
Cc1cccc(-c2n[nH]n3c2nc(=O)c2ccc(C(=O)N4CCN(c5cc(C)ccc5C)CC4)cc23)c1	i
CN(C)CCNC(=O)c1cccn2c(=O)c3cc4ccccc4cc3nc12	+
O=C(/C=C/c1ccc(O)cc1)O[C@@H]1C[C@@](O)(C(=O)O)C[C@@H](O)[C@@H]1O	i
OC[C@H]1O[C@@H](OC[C@H]2O[C@@H](OCc3ccccc3)[C@H](O)[C@@H](O)[C@@H]2O)[C@H](O)[C@@H](O)[C@@H]1O	i
O=C(Nc1ccc([N+](=O)[O-])cc1Cl)c1cc(Cl)ccc1O	i
C=C1[C@H]2[C@H](O[C@@H]3O[C@H](COC(=O)/C=C/c4cc(OC)c(O)c(OC)c4)[C@@H](O)[C@H](O)[C@H]3O)OC=C(C(=O)O)[C@H]2C[C@@H]1O	+
CCc1ccc(NC(=O)c2sc(=S)n3c2[nH]c(=O)c2cc(Cl)ccc23)cc1	i
O=C(CCc1nnc2n(Cc3ccc(F)cc3)c(=O)c3ccccc3n12)NCCc1ccccc1	i
O=C(N[C@H]1C[C@@H]2OCC[C@H]12)c1cccc(-n2cnnc2)n1	i
C=CC(C)(O)CC/C=C(/C)C(=O)OC1C(OC2OCC(OC3OC(CO)C(O)C(O)C3O)C(OC3OCC(O)C(OC4OC(C)C(O)C(O)C4O)C3O)C2O)COC(OC(=O)C23CCC(C)(C)CC2C2=CCC4C5(C)CCC(OC6OC(CO)C(OC7OC(CO)C(O)C(OC8OCC(O)C(O)C8O)C7O)C(O)C6O)C(C)(C)C5CCC4(C)C2(C)CC3O)C1O (stereo not drawn)	i
CC(C)(C(=O)O)C1CCOCC1	i
CC1=CC(=O)CC(C)(CO)C1(O)/C=C/C(C)O[C@@H]1O[C@H](CO)[C@@H](O)[C@H](O)[C@H]1O (stereo partly drawn)	i
O=C(O)CNC(=O)CNC(=O)CNC(=O)CSC(=O)c1ccccc1	i
O=S(=O)(NCCn1c(-c2ccccc2)nc2ccccc21)c1ccccc1Cl	i
C=CCn1c(=O)c2ccc(C(=O)NC(C)C)cc2n2c(=O)n(CC(=O)Nc3c(C)cccc3C)nc12	i
Cc1ccc(Cn2c(=O)c3ccccc3n3c(CCC(=O)N4CCC(N5CCCCC5)CC4)nnc23)cc1	+
COc1ccc(CCNC(=O)c2cc3n(n2)CC(C)(C(=O)NCc2ccc(C)cc2)N(C)C3=O)cc1OC (stereo not drawn)	i
COc1ccc(-c2nc(C)nc3c2CCN([S+](=O)([O-])c2cccs2)CC3)cc1	i
CN(c1ccccc1)S(=O)(=O)C1CCS(=O)(=O)C1 (stereo not drawn)	i
CCCn1c(=O)c2cc(Cl)ccc2n2c(SCC(=O)Nc3cccc(F)c3)nnc12	i
COC[C@@H]1CN(C(=O)c2cc(OC)cc(OC)c2)C[C@H]1c1ccncc1	i
O=C(/C=C/c1ccccc1)OC[C@H]1O[C@@H](OC(=O)c2cc(O)c(O)c(O)c2)[C@H](O)[C@@H](O)[C@@H]1O	+
SMILES	Methyltransferases
CC(=O)OC1C(O)/C(C)=C\C2C(OC(=O)c3ccccc3)C(C)CC2(OC(C)=O)C(OC(C)=O)C(C)/C=C/C(C)(C)C1OC(C)=O (stereo not drawn)	i
CC(C)NC(=O)c1nc(-c2ccc([S+](C)(=O)[O-])cc2)c2ccccn12	i
COc1ccccc1CN1C(=O)c2cc3occc3n2CC1(C)C(=O)NC1CCCCCC1 (stereo not drawn)	i
C[C@@]1(C2CCCC2)Cc2cc(OCC(=O)O)c(Cl)c(Cl)c2C1=O	+
C=C(C(=O)O)[C@@H]1CC=C2CCC[C@H](C)[C@@]2(C)C1	i
O=C(CCc1nnc2n(CCc3ccccc3)c(=O)c3ccccc3n12)NCCc1ccccc1	i
C=CCn1c(=O)c2ccc(C(=O)NC(C)CC)cc2n2c(=O)n(CC(=O)NCc3ccccc3)nc12 (stereo not drawn)	i
CC(C)CCN1C(=O)c2ccc(-c3ccccc3)n2CC1(C)C(=O)NC1CCCCC1 (stereo not drawn)	i
COc1ccc(-c2nnc3c4ccccc4c(C)nn23)cc1S(=O)(=O)N1CCC(C)CC1	i
CN1CCc2nc(C(=O)N[C@@H]3C[C@@H](C(=O)N(C)C)CC[C@@H]3NC(=O)C(=O)Nc3ccc(Cl)cn3)sc2C1	i
COc1cc2ncnc(-n3nc(-c4ccccn4)nc3N)c2cc1OC	i
CCN1C(=O)c2cc(C(=O)NCc3ccc(SC)cc3)nn2CC1(C)C(=O)NC1CCCC1 (stereo not drawn)	i
NC[C@H](O)c1ccc(O)c(O)c1	+
CCCn1c(=O)c2ccc(C(=O)NC(C)CC)cc2n2c(=O)n(Cc3ccc(C)cc3)nc12 (stereo not drawn)	i
Oc1ccc(Nc2nc(-c3ccc(Cl)cc3)cs2)cc1	i
CCCN1C(=O)c2cc(C(=O)NCCN(C)C)nn2CC1(C)C(=O)NC1CCCC1 (stereo not drawn)	i
Cn1cc(-c2cnc3ccc4ccc(CS(=O)(=O)NCc5ccccn5)cc4c(=O)c3c2)cn1	+
CC/C=C\CCO[C@@H]1O[C@H](CO)[C@@H](O)[C@H](O)[C@H]1O	+
NCCCNc1ccc(Nc2nccc(Nc3cc(C4CC4)[nH]n3)n2)cc1	+
O=C(CCc1nnc2n(Cc3ccccc3)c(=O)c3ccccc3n12)N1CCN(c2ccc(F)cc2)CC1	i
COc1cc2c(=O)[nH]c3c(C(=O)NCc4ccc5c(c4)OCO5)sc(=S)n3c2cc1OC	i
CC(C)c1cc2c(c(O)c1O)[C@@]13CCCC(C)(C)C1[C@@H](O)[C@@H]2OC3=O (stereo partly drawn)	+
COc1cccc(N2C(=O)c3cc(-c4cccs4)nn3CC2(C)C(=O)NC2CCCCC2)c1 (stereo not drawn)	i
O=C(CCc1nnn2c1CN(S(=O)(=O)c1ccccc1)CC2)NCc1ccccc1	i
CC(=O)NC(Cc1ccccc1)C(=O)O (stereo not drawn)	i
SMILES	Methyltransferases
CCCN1C(=O)c2cc(C(=O)NCCCOC)nn2CC1(C)C(=O)NC1CCCC1 (stereo not drawn)	i
Cc1ccc(NC(=O)Cn2nc3n(CCCOC(C)C)c(=O)c4ccccc4n3c2=O)c(Cl)c1	i
CS(=O)(=O)N1CCCOCCNC(=O)[C@@H]2CCC[C@@H]21	i
CC1(C)C2CCC(CO[C@@H]3O[C@H](CO[C@@H]4OC[C@](O)(CO)[C@H]4O)[C@@H](O)[C@H](O)[C@H]3O)C1C2 (stereo partly drawn)	i
Cc1ccc(-c2n[nH]n3c2nc(=O)c2ccc(C(=O)NCc4ccccc4)cc23)cc1	i
N=C(N)SCCc1cnc[nH]1	i
CCC(C)N1C(=O)c2cc3sccc3n2CC1(C)C(=O)NC1CCCCCC1 (stereo not drawn)	i
CC1OC(OC2C(C)OC(OC3C(O)C(CO)OC(O[C@H]4CC[C@@]5(C)C(CC[C@]6(C)C5CC=C5C7[C@@H](C)[C@H](C)CC[C@]7(C(=O)O)CC[C@]56C(=O)O)C4(C)C)C3O)C(O)C2O)C(O)C(O)C1O (stereo partly drawn)	i

Source: PubChem (National Center for Advancing Translational Sciences (NCATS))
